Results taken from PubChem BioAssay.
The source made the active and inactive calls. Unless noted, no rule for the calls is given here.

Tests used:
[1] = HepG2 liver cancer cell viability effects, profiling panel, resazurin fluorescence, 24 h, PK04 Diversity Set (AID 1172); settings: higher = more signal
[2] = basal S. cerevisiae growth modulation, no modifier, primary screen, OD600, strain BY4716, 24 h, basal condition (AID 1173); settings: OD600, 24 h, higher = more signal, called active from +8 up or from −8 down
[3] = MM1S myeloma cell viability, profiling panel, resazurin fluorescence, basal, 24 h, PK04 Diversity Set (AID 1174); settings: higher = more signal, called active from +8 up or from −8 down;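 also: MM1S multiple myeloma cell line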
[4] = target: Dihydroorotate dehydrogenase (quinone), mitochondrial (Plasmodium falciparum (isolate 3D7)) (UniProt Q08210); assay: PfDHODH enzyme inhibitors, primary screen, biochemical, C-terminal His tag, absorbance 600 nm (AID 1175); settings: DCIP absorbance 600 nm, higher = more signal, called active from +8 up or from −8 down;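 also: recombinant parasite enzyme with a five histidine tag at its C terminus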
[5] = P. aeruginosa biofilm formation inhibitors, primary screen, strain PAO1, LB-PBS medium, absorbance 600 nm (AID 1176); settings: P. aeruginosa PAO1 growth/biofilm, A600, 12 h; higher = more signal
[6] = S. cerevisiae RM11-1a growth modifiers, primary screen, strain RM11-1a, OD600, basal, 24 h (AID 1177); settings: OD600, 24 h, higher = more signal, called active from +8 up or from −8 down;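 also: cultures grown under basal conditions with no added stressor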
[7] = E. coli acrAB mutant growth effects, primary screen, E. coli filamentation inducers, strain DRC39, OD650, 24 h (AID 1178); settings: higher = more signal, called active from +8 up or from −8 down;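 also: growth measured as culture turbidity by optical density at 650 nm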
[8] = E. coli acrAB mutant growth effects, primary screen, E. coli filamentation inducers, strain DRC39, OD650, 48 h (AID 1179);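 also: screen aims at cell division blockers that make cells filament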; settings: E. coli DRC39 delta-acrAB growth, higher = more signal, called active from +8 up or from −8 down
[9] = RPMI8226 myeloma cell viability, profiling panel, resazurin fluorescence, basal, 24 h, PK04 Diversity Set (AID 1180); settings: higher = more signal;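 also: RPMI8826 multiple myeloma cell line at 5000 cells per well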
[10] = target: E3 ubiquitin-protein ligase XIAP (Homo sapiens) (UniProt P98170); assay: XIAP binders, primary screen, biophysical, small-molecule microarray, fluorescence 635 nm (AID 1181); settings: small-molecule microarray binding, higher = more signal;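 also: score merges 667 nm emission and signal to noise over triplicate slides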
[11] = tested on: XIP peptide (Xip251-270) binding; assay: small-molecule binders of XIP peptide, primary screen, biochemical, small-molecule microarray, fluorescence 635/667 nm, 0.1 µg/mL protein (AID 1182); settings: fluorescent protein binding, 635 nm, higher = more signal, called active from +8 up or from −8 down
[12] = tested on: XIP peptide (Xip251-270); assay: small-molecule binders of XIP peptide, primary screen, biochemical, small-molecule microarray, fluorescence 635/667 nm, 0.5 µg/mL protein (AID 1183); settings: small-molecule microarray binding, fluorescence 635 nm; higher = more signal
[13] = Plasmodium falciparum growth inhibition, primary screen, strain 3D7, DAPI fluorescence, 100 nL (AID 1184);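 also: parasites grown inside human red blood cells in medium with human serum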; settings: P. falciparum 3D7 growth, 3 d, higher = more signal
[14] = target: Homeobox protein Hox-A13 (Mus musculus) (UniProt Q62424); assay: inhibitors of HoxA13-DNA binding, primary screen, biochemical, fluorescence polarization, labeled oligonucleotide (AID 1185); settings: 15 min, higher = more signal, called active from +8 up or from −8 down
[15] = inhibitors of hydroxyurea-induced Chk1 phosphorylation, primary screen, imaging, HeLa, phospho-Chk1 antibody, percent positive cells (AID 1186); settings: hydroxyurea-induced phospho-Chk1 immunofluorescence imaging, higher = more signal
[16] = inhibitors of hydroxyurea-induced Chk1 phosphorylation, primary screen, imaging, HeLa, phospho-Chk1 nuclear intensity (AID 1187); settings: hydroxyurea-induced phospho-Chk1 immunofluorescence imaging, higher = more signal

Sequence of Homeobox protein Hox-A13 (Mus musculus) (Q62424 whole entry, looked up): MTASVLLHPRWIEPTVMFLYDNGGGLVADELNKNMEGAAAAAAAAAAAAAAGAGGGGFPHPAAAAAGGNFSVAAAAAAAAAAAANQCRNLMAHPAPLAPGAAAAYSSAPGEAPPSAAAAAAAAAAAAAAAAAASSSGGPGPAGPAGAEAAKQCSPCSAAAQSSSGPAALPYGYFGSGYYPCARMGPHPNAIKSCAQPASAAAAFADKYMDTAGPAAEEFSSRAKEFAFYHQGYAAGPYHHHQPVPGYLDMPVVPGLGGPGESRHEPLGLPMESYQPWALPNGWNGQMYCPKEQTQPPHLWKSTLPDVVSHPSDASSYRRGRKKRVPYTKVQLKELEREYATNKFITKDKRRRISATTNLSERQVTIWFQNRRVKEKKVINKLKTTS
Sequence of Dihydroorotate dehydrogenase (quinone), mitochondrial (Plasmodium falciparum (isolate 3D7)) (Q08210 whole entry, looked up): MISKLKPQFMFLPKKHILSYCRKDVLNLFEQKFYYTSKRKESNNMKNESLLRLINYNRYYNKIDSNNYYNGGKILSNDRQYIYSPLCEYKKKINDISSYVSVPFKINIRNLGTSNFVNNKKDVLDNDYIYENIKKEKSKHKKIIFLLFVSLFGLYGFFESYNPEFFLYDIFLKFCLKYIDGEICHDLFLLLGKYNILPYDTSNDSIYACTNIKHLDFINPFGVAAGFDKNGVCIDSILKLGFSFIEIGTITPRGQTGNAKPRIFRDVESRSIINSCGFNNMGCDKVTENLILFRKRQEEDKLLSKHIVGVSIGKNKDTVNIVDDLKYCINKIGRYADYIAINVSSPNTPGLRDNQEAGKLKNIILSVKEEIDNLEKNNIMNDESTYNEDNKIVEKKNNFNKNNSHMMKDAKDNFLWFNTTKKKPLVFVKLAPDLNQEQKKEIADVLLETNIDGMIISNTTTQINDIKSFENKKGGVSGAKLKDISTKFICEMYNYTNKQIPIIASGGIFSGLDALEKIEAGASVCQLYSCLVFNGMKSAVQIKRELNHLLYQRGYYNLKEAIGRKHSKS
Sequence of E3 ubiquitin-protein ligase XIAP (Homo sapiens) (P98170 whole entry, looked up): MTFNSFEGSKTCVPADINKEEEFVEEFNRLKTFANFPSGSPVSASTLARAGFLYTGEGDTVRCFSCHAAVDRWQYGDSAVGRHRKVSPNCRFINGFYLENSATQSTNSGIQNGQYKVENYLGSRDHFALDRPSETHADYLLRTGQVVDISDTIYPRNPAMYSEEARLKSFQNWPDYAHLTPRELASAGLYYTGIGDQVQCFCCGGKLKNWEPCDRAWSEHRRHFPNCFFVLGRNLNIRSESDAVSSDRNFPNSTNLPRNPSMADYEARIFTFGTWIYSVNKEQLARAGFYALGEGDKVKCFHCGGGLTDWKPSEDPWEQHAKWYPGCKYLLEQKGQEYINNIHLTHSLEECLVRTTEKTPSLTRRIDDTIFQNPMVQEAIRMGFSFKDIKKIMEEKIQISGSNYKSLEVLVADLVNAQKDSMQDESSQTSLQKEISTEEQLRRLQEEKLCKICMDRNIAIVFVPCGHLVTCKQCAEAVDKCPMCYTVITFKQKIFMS

SMILES | z-score [1] | z-score [2] | z-score [3] | composite z-score [4] | z-score [5] | z-score [6] | z-score [7] | z-score [8] | z-score [9] | composite z-score [10] | composite z-score [11] | composite z-score [12] | z-score [13] | z-score [14] | z-score [15] | z-score [16]
COC(=O)[C@@]1(Cc2ccc(F)cc2)[C@@H]2C(=CC(=O)[C@H]2CC(=O)C(=O)N2CCCC2)CN1C(=O)c1ccccc1 | -1.96 | 0.336 (inactive) | -2.67 (inactive) | -3.95 (inactive) | 2.55 (inactive) | 0.381 (inactive) | 0.132 (inactive) | -0.363 (inactive) | -5.25 | -0.0391 | 0.47 (inactive) | 0.839 | -1.72 | -4.84 (inactive) | 0.261 (inactive) | 0.278 (inactive)
C=C(CCCC)C(=O)CC[C@@H](OC(C)=O)c1ccc(OCCO)cc1 | -0.603 | -2 (inactive) | -0.953 (inactive) | -1.78 (inactive) | 1.07 (inactive) | 0.662 (inactive) | 0.227 (inactive) | 0.189 (inactive) | -0.894 | -0.074 | 0.386 (inactive) | 0.607 | -2.07 | -5.09 (inactive) | -0.266 (inactive) | -0.266 (inactive)
O=C1NC(=O)C2C1C=CC(C(O)C(c1ccccc1)c1ccccc1)N2Nc1ccccn1 (centres undefined) | -0.187 | -0.639 (inactive) | -0.408 (inactive) | 1.72 (inactive) | 0.916 (inactive) | 0.419 (inactive) | -0.156 (inactive) | -0.284 (inactive) | 0.261 | 0.417 | 0.21 (inactive) | 0.797 | -0.315 | -5.58 (inactive) | -0.12 (inactive) | -0.319 (inactive)
O=C(NCC(F)(F)F)[C@@H]1c2ccccc2C(=O)N(Cc2cc(C(F)(F)F)cc(C(F)(F)F)c2)[C@H]1c1ccc(CO)cc1 | 0.0606 | 1.26 (inactive) | 0.885 (inactive) | 0.398 (inactive) | -0.0249 (inactive) | 0.378 (inactive) | 0.783 (inactive) | 1.41 (inactive) | 1.1 | 0.295 | -0.398 (inactive) | 0.637 | 0.362 | -2.44 (inactive) | -0.373 (inactive) | -0.356 (inactive)
O=C1O[C@H](c2ccccc2)[C@H](c2ccccc2)N2[C@H]1[C@@H](C(=O)Nc1nc3ccccc3s1)[C@]1(C(=O)Nc3ccccc31)[C@H]2c1ccccc1OCCO | 0.551 | 0.448 (inactive) | -1.93 (inactive) | 0.386 (inactive) | 2.76 (inactive) | 2.72 (inactive) | -0.0179 (inactive) | -0.145 (inactive) | -3.31 | -0.128 | 1.18 (inactive) | 0.758 | -1.08 | 2 (inactive) | 0.153 (inactive) | 0.65 (inactive)
COCCOC(=O)N1C(=O)[C@@]2(c3cc(C#CCNC(N)=O)ccc31)[C@H](c1ccc(O)cc1)N1[C@H](c3ccccc3)[C@H](c3ccccc3)OC(=O)[C@H]1[C@@H]2C(=O)N1CCc2cc(OC)c(OC)cc2C1 | -0.328 | 1.66 (inactive) | -0.202 (inactive) | 1.38 (inactive) | 0.902 (inactive) | 2.24 (inactive) | -0.0681 (inactive) | -0.119 (inactive) | -0.242 | 0.171 | -0.0561 (inactive) | 0.329 | -0.0011 | -1.73 (inactive) | 0.0017 (inactive) | -0.0878 (inactive)
CC(CO)N1C(=O)[C@@H]2[C@H]3C(=O)OCC=C[C@H]3OC23C=CCN(c2ccc4ccccc4c2)C(=O)[C@@H]13 (some centres undefined) | 0.984 | -0.0392 (inactive) | 0.224 (inactive) | 0.0007 (inactive) | -0.0432 (inactive) | -0.405 (inactive) | -0.398 (inactive) | -0.534 (inactive) | 0.492 | -0.138 | -0.0975 (inactive) | 0.547 | 0.48 | -4.49 (inactive) | -0.233 (inactive) | 0.0823 (inactive)
COc1ccc(C(=O)Nc2ccc(CN3C(=O)[C@]4(O[C@H](CC(=O)N(CCO)Cc5ccccc5)[C@@H]([Si](C)(C)c5ccc(OC)cc5)[C@@H]4C)c4ccccc43)cc2)cc1 | -1.18 | 0.352 (inactive) | -1.94 (inactive) | -0.633 (inactive) | 0.671 (inactive) | 2.51 (inactive) | -0.225 (inactive) | -0.575 (inactive) | -1.84 | -0.209 | 0.321 (inactive) | 0.703 | -2 | -1.96 (inactive) | 0.274 (inactive) | 0.337 (inactive)
COC(=O)[C@@]1(Cc2ccc(F)cc2)[C@H]2c3cc(C(=O)N4CCCC4)n(CCSCCO)c3C[C@H]2CN1C(=O)c1ccccc1 | -0.704 | 1.54 (inactive) | -0.526 (inactive) | 0.289 (inactive) | 0.855 (inactive) | 1.3 (inactive) | -0.405 (inactive) | -0.317 (inactive) | -0.546 | 0.0378 | 0.159 (inactive) | -0.279 | -1.41 | -4.82 (inactive) | 0.685 (inactive) | 0.827 (inactive)
